Data as given in PubChem BioAssay AID1159580 (chemical genetic matrix, 2015).
Where “and” joins values, the source holds several entries; their conditions need not be identical. Identical values can stand only once. Hit rate of the full screen: of about 5,500 compounds, about 2,000 (36%) were called active. About 18% were inconclusive and are not listed. No stated cut-off is given here; in the data, active means normalized growth mostly below about 0.91 (no sharp cut-off); inconclusive means no clear call, values can overlap the other calls; inactive means mostly above about 0.92. The list shows a part of the results.

Assay: chemical genetic growth profiling, strain panel (AID 1159580);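 further: tested at 20 µM; growth read once vehicle control cultures reached saturation at 30 °C; 1 = growth at the plate median or of vehicle wells; lower values mean less growth of the strain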
Details: S. cerevisiae deletion strains, growth OD

Measured: normalized growth

O=C1NC(=O)C(=O)C(=O)N1
inactive: locus YAL013W, strain DEP1, hits give low values 1.01 | locus YAL021C, strain ccr4, hits give low values 1 | locus YAL026C, strain drs2, hits give low values 0.991 | locus YAL030W, strain snc1, hits give low values 0.989 | locus YBL061C, strain skt5, hits give low values 0.984 | locus YBR009C, strain hhf1, hits give low values 0.997 | locus YBR021W, strain FUR4, hits give low values 1.03 | locus YBR023C, strain chs3, hits give low values 0.997 | locus YBR171W, strain sec66, hits give low values 0.979 | locus YBR229C, strain ROT2, hits give low values 1.01 | locus YBR231C, strain swc5, hits give low values 0.986 | locus YBR279W, strain paf1, hits give low values 0.993 | locus YCL011C, strain gbp2, hits give low values 0.996 | locus YCL016C, strain dcc1, hits give low values 0.995 | locus YCL029C, strain bik1, hits give low values 0.984 | locus YCL061C, strain MRC1, hits give low values 0.988 | locus YCL069W, strain vba3, hits give low values 0.989 | locus YCR088W, strain abp1, hits give low values 0.984 | locus YDL005C, strain med2, hits give low values 0.984 | locus YDL035C, strain GPR1, hits give low values 1.03 | locus YDL040C, strain nat1, hits give low values 0.988 | locus YDL074C, strain BRE1, hits give low values 1.04 | locus YDL101C, strain DUN1, hits give low values 1.02 | locus YDL134C, strain PPH21, hits give low values 1.02 | locus YDL185W, strain tfp1, hits give low values 1 | locus YDL192W, strain arf1, hits give low values 0.998 | locus YDR001C, strain nth1, hits give low values 0.981 | locus YDR069C, strain doa4, hits give low values 0.998 | locus YDR101C, strain arx1, hits give low values 0.995 | locus YDR137W, strain rgp1, hits give low values 0.999 | locus YDR150W, strain NUM1, hits give low values 1.02 | locus YDR159W, strain sac3, hits give low values 0.986 | locus YDR162C, strain NBP2, hits give low values 1.02 | locus YDR195W, strain ref2 0.962 | locus YDR297W, strain sur2, hits give low values 0.999 | locus YDR318W, strain mcm21, hits give low values 0.993 | locus YDR334W, strain swr1, hits give low values 0.99 | locus YDR335W, strain msn5, hits give low values 0.995 | locus YDR388W, hits give low values 0.98 | locus YDR392W, strain spt3, hits give low values 0.979 | locus YDR502C, strain sam2, hits give low values 1.01 | locus YEL003W, strain gim4, hits give low values 0.989 | locus YEL037C, strain rad23, hits give low values 0.996 | locus YEL061C, strain CIN8 (second series), hits give low values 0.983 | locus YEL061C, strain CIN8, hits give low values 1.01 | locus YER015W, strain faa2, hits give low values 0.992 | locus YER016W, strain bim1, hits give low values 0.99 | locus YER110C, hits give low values 0.988 | locus YER111C, strain swi4, hits give low values 0.986 | locus YER155C, strain BEM2 (second series), hits give low values 0.98 | locus YER155C, strain BEM2, hits give low values 1.01 | locus YER167W, strain BCK2, hits give low values 1.03 | locus YFR010W, strain ubp6, hits give low values 0.974 | locus YGL078C, strain dbp3, hits give low values 0.985 | locus YGL086W, strain mad1, hits give low values 1.01 | locus YGL167C, strain pmr1, hits give low values 0.987 | locus YGL173C, strain kem1, hits give low values 0.969 | locus YGL227W, strain vid30, hits give low values 0.975 | locus YGL240W, strain doc1, hits give low values 0.99 | locus YGL248W, strain PDE1, hits give low values 1.02 | locus YGL253W, strain hxk2, hits give low values 0.993 | locus YGR078C, strain PAC10, hits give low values 1.02 | locus YGR135W, strain pre9, hits give low values 1 | locus YGR229C, strain SMI1, hits give low values 1.03 | locus YGR252W, strain gcn5, hits give low values 1.03 | locus YHR013C, strain ard1, hits give low values 0.991 | locus YHR027C, strain rpn1, hits give low values 0.984 | locus YHR030C, strain SLT2, hits give low values 1.01 and 0.971 | locus YHR079C, strain IRE1 (second series), hits give low values 0.991 | locus YHR079C, strain IRE1, hits give low values 0.971 | locus YHR094C, strain hxt1, hits give low values 0.994 | locus YHR129C, strain ARP1, hits give low values 1.01 | locus YHR142W, strain chs7, hits give low values 0.988 | locus YHR200W, strain rpn10, hits give low values 0.993 | locus YIL066C, strain RNR3, hits give low values 1.03 | locus YIL073C, strain SPO22, hits give low values 0.994 | locus YIL125W, strain kgd1, hits give low values 1 | locus YIR030C, strain dcg1, hits give low values 0.992 | locus YJL092W, strain hpr5, hits give low values 0.991 | locus YJL095W, strain BCK1 (second series), hits give low values 1 | locus YJL095W, strain BCK1, hits give low values 1.01 and 0.96 | locus YJL115W, strain asf1, hits give low values 0.978 | locus YJL129C, strain trk1, hits give low values 1 | locus YJL134W, strain LCB3, hits give low values 1.01 | locus YJL154C, strain vps35, hits give low values 0.985 | locus YJL164C, strain tpk1, hits give low values 1.01 | locus YJL166W, strain qcr8, hits give low values 1 | locus YJL168C, strain set2, hits give low values 0.988 | locus YJL187C, strain SWE1 (second series), hits give low values 1.01 | locus YJL187C, strain SWE1, hits give low values 0.989 | locus YJR043C, strain POL32, hits give low values 1 | locus YJR066W, strain TOR1, hits give low values 0.974
